From paper PMC4336329 (PLoS ONE, 2015)
Among all 310,000 compounds or so, about 14,000 (4.5%) showed an effect of 50% or more. The effect is printed as a negative number. What follows is part of a selection rich in strong results, with near analogues and random picks from the rest.

target: human ether-à-go-go-related gene (hERG) potassium channel (human, UniProt Q12809); assay: primary screen, population patch clamp on CHO cells stably expressing hERG; higher = less effect of the substance
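Note: peak tail current of the secondary pulse compared with the same well before compound.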

Sequence of human ether-à-go-go-related gene (hERG) potassium channel (Q12809 whole entry, looked up): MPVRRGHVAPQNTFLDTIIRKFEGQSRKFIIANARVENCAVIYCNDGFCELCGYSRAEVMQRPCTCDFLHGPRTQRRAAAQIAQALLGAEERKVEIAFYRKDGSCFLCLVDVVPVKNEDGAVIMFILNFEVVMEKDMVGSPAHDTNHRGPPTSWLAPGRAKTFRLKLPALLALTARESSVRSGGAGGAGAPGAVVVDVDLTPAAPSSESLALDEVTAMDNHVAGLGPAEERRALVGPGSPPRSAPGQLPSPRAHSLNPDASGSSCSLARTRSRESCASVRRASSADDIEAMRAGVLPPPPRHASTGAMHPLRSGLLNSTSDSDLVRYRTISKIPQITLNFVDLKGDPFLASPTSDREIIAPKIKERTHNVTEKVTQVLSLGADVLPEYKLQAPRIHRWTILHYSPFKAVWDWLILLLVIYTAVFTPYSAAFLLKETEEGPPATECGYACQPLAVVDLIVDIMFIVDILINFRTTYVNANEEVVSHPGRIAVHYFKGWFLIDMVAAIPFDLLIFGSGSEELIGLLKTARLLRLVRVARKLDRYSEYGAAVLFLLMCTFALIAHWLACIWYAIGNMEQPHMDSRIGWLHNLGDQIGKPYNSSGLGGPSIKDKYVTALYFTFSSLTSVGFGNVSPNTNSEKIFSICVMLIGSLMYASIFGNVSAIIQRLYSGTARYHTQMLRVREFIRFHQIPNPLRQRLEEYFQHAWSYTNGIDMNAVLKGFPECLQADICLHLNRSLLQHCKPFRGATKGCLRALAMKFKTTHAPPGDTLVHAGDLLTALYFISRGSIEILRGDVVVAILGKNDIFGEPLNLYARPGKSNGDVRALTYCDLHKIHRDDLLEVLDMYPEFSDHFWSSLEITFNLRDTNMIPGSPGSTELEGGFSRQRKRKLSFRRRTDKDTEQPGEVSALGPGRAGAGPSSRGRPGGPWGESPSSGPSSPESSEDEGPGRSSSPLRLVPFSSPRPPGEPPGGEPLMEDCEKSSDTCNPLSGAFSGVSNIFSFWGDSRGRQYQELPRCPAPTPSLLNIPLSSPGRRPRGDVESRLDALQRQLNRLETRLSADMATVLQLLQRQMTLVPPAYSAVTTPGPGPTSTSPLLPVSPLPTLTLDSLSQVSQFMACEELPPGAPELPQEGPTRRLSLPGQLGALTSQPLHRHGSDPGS

Row | Compound | hERG current change (%, negative = inhibition) at 10uM
1 | CCOc1c2ccccc2nn1CCOC | 5.42%
2 | O=S(=O)(c1ccsc1)N1CC=C(c2ccccc2)CC1 | 15.7%
3 | Br.COc1cccc(C(=O)CN2C3=NCCCN3c3ccccc32)c1 | -68.1%
4 | CCSc1nnc(NC(=O)COc2ccc(Cl)cc2)s1 | 24%
5 | Cc1ccc(N2C(=O)C(CN(C)C)C2c2ccccc2)cc1 (centres unmarked) | -33.1%
6 | O=C(COc1cccc(F)c1)NNC(=O)Cc1ccc(S(=O)(=O)N2CCOCC2)s1 | -11.9%
7 | CC1CCCN(C(=O)CSc2nnc3n(C4CCCC4)c(=O)c4ccccc4n23)C1 (centres unmarked) | -62.7%
8 | Cc1ccc(NP(=O)(c2ccccc2)c2nc3ccccc3s2)cc1 (centres unmarked) | 3.27%
9 | Cn1c(SCCCC(=O)c2ccc(Br)cc2)nnc1-c1ccncc1 | -70.2%
10 | Br.Cn1c(=N)n(CC(=O)c2cccs2)c2ccccc21 | -0.146%
11 | COC(=O)C1C(O)CCC2CN3CCc4c([nH]c5ccccc45)C3CC21 (centres unmarked) | -21.1%
12 | N#Cc1ccc(C23CC4(C2)[C@H](CN(Cc2ccc(C(F)(F)F)cc2)[C@@H]4c2ccccc2)C3c2ccccc2)cc1 (some centres unmarked) | 13.5%
13 | CCOc1cc2c(cc1OCC)C(C(=O)O)C(c1cc(OC)c(OC)c(OC)c1)N(C)C2=O (centres unmarked) | 3.02%
14 | COc1ccc(C(=O)C2CCN(CC(=O)Nc3ccccc3F)CC2)cc1 | -17.2%
15 | N#CCCS(=O)(=O)c1nnnn1-c1ccccc1 | -18.7%
16 | CC(C)(C)OC(=O)N[C@@H](CCCCNC(=O)OCc1ccccc1)c1nnc([C@H](CCCCNC(=O)OCc2ccccc2)NC(=O)OC(C)(C)C)o1 | -22.6%
17 | Fc1ccc(Nc2c3c(nc4ccccc24)CCC3)cc1 | -64.3%
18 | CC1=C(C(=O)OCC(Br)(Br)Br)C(c2cccc([N+](=O)[O-])c2)NC(=O)N1CCCC(=O)O (centres unmarked) | -3.03%
19 | COCCNC(=O)CSCc1c(F)cccc1Cl | 3.73%

Row | Compound | hERG current change (%, negative = inhibition) at 10uM
20 | O=C1NCC(COc2cccc3ccccc23)O1 (centres unmarked) | 13.3%
21 | Cc1c(OCC(=O)NC2CCN(Cc3ccccc3)CC2)ccc2c3c(c(=O)oc12)CCC3 | -47.7%
22 | O=C(Nc1ccc(C(=O)O)cc1)/C(=C\c1ccc2c(c1)OCO2)NC(=O)c1ccc(Br)cc1 | 5.36%
23 | CCOC(=O)CC(NCc1ccc(OC)c(OCC)c1)c1ccc(C)cc1.Cl (centres unmarked) | -39%
24 | Cc1ccc(C(=O)C[n+]2cccc3ccccc32)cc1.[Br-] | -9.35%
25 | C=CCn1c(O)c(C(C)=Nc2cccc(C(=O)O)c2)c(=O)[nH]c1=O | 1.4%
26 | CCOC(=O)CSc1nc2ccccc2c(=O)n1CC1CCCC1 | -67.3%
27 | CCOC(=O)c1cnc2c(Cl)cccc2c1NCCN1CCOCC1 | -15.3%
28 | CC(C)(C)C(=O)Nc1c2c(nn1-c1ccc(F)cc1)CSC2 | 13.4%
29 | CCCOc1ccc(CSC(=N)N)cc1C(=O)OC.Cl | -0.181%
30 | Cc1cc(C)nc(N(C#N)CC(=O)N2CCC(C(N)=O)CC2)n1 | 20.1%
31 | CCc1cc(=O)oc2cc(C)cc(OCc3nn[nH]n3)c12 | -5.99%
32 | O=C(Cc1cscn1)c1ccc(O)cc1O | -9.71%
33 | CC(C)(C)NC(=S)N/N=C/c1cc(Br)c(O)c(Br)c1 | 29.8%
34 | COc1ccc(CC(NC(C)=O)C(=O)NC2CCN(S(=O)(=O)c3ccccc3)CC2)c(OC)c1 (centres unmarked) | 20.5%
35 | CCOC(=O)/C(=C/c1ccccc1)NC(=O)c1ccco1 | -7.55%
36 | COC(=O)[C@H](CCSC)NC(=O)NCc1cccs1 | 20.6%
37 | CCOc1ccc(CN2CCCC(N3CCN(c4ccc(OC)cc4)CC3)C2)cc1 (centres unmarked) | -64%
38 | O=C(Nc1cccc(S(=O)(=O)N2CCCCC2)c1)c1ccc([N+](=O)[O-])o1 | -51.4%

Row | Compound | hERG current change (%, negative = inhibition) at 10uM
39 | Cc1ccc(N2CC(C(=O)OCC(=O)c3ccc([N+](=O)[O-])cc3)CC2=O)cc1 (centres unmarked) | -26.8%
40 | CN1CCN(C(=O)CCCOc2cc(=O)n(C)c3ccccc23)CC1 | 0.874%
41 | Cc1nonc1NC(=O)CSc1nnc(-c2ccoc2C)n1CC(C)C | -17.1%
42 | CCn1c(CNC(=O)COc2ccc(C(C)C)cc2)nnc1SCC(=O)Nc1ccccc1 | -54.2%
43 | N#C/C(=C\c1cccc([N+](=O)[O-])c1)C(=O)Nc1cccnc1 | 21.3%
44 | c1ccc(-c2csc3nnc(SCc4ccc5c(c4)OCCO5)n23)cc1 | -3.29%
45 | COc1cc(/C=C(\C#N)c2nc3c(s2)CC(C)CC3)ccc1O (centres unmarked) | 10.1%
46 | Cc1cccc(NC(=O)NC2CC3CCC(C2)N3Cc2ccco2)c1 (centres unmarked) | -2.61%
47 | COCC(C)NC(=O)CSc1nc2ccccc2n1CCc1ccccc1 (centres unmarked) | -8.53%
48 | COc1ccccc1C(=O)NC(=O)COC(=O)c1ccc(Cl)cc1[N+](=O)[O-] | 21.6%
49 | Cc1ccc(C2(CCNS(=O)(=O)c3ccc(C)cc3)CCOC(C(C)C)C2)cc1 (centres unmarked) | -53.5%
50 | COc1cc2ncnc(NCc3ccc(C)o3)c2cc1OC | -11.5%
51 | CC(C)(C)C(=O)Nc1ccc(NC(=O)C(C)(C)C)cc1 | -6.63%
52 | Cc1ccc(S(=O)(=O)N(C)CC(=O)N2CCN(Cc3ccccc3)CC2)cc1 | -24.6%
53 | Br.C=CCN1C2=NCCCN2c2ccccc21 | -13.9%
54 | CC(=O)NC1(c2cccc(F)c2)CCN(CC(=O)NC(C)C)CC1 | 9.55%
55 | CCOc1ccccc1CN1CCN(Cc2[nH]c3ccccc3c2C)CC1CCO (centres unmarked) | -62.3%
56 | O=C(CN1C(=O)S/C(=C\c2cccs2)C1=O)Nc1ccc(O)cc1C(=O)O | 8.88%
